# High-throughput results (PubChem BioAssay)
# Sm TGR block: S. mansoni TGR enzyme inhibition. purified TGR, DTNB reduction, TNB absorbance 405 nm. Q962Y6. Potency, µM (titrated, usually from 114 µM), for inactives: at the top dose activity change, negative = inhibition, usual class: inhibitors. AID 485364. 360,000 compounds, 3% hits; note: potency is the fitted concentration of half-maximal effect; % is set by controls: 0 for no effect and ±100 for the full control effect; nearly all actives have a fitted effect of over 60% in size
#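 Kinetic colorimetric format: TGR-catalysed, NADPH-driven DTNB reduction monitored via TNB absorbance. Enzyme dispensed at 20 nM; compound exposure 15 min at room temperature before reaction start.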
# Giardia FBPA inh: Giardia lamblia aldolase inhibition. Potency, µM (doses to about 59.6 µM), for inactives: at the highest dose activity, negative = inhibition, usual class: inhibitors. AID 2451. purified Giardia FBPA. 290,000 compounds, 0.71% hits; note: potency is the fitted concentration of half-maximal effect; % is set by controls: 0 for no effect and ±100 for the full control effect; nearly all actives have a fitted effect of over 55% in size
#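 Giardia FBPA (40 nM reagent) was preincubated 10 min at RT with compound (up to 57.5 uM final), then substrate plus GAPDH/TPI/NAD/arsenate coupling system with diaphorase/resazurin was added; resorufin fluorescence (525/598 nm) was read after 20 min.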
# Shiga toxin inh: Shiga toxin inhibition; inhibition, % at 38.7 µM; 290,000 compounds, 9.2% hits; Vero cells, Shiga toxin protein synthesis inhibition reporter; in the data active = inhibition mostly above about 28%, no sharp cut-off; inactive = mostly below about 43%; note: 0% is about no effect
# LmPK inhibitor: blocks Leishmania mexicana pyruvate kinase activity | Q27686 | purified LmPK, Kinase-Glo ATP luminescence, 1 h | Potency, µM (doses to about 57.5 µM), inactives show at the top dose activity change, negative = inhibition, most hits filed as inhibitors | 290,000 compounds, 0.37% hits; note: potency is the fitted concentration of half-maximal effect; % is set by controls: 0 for no effect and ±100 for the full control effect
# Target sequence (Q27686 whole entry, looked up): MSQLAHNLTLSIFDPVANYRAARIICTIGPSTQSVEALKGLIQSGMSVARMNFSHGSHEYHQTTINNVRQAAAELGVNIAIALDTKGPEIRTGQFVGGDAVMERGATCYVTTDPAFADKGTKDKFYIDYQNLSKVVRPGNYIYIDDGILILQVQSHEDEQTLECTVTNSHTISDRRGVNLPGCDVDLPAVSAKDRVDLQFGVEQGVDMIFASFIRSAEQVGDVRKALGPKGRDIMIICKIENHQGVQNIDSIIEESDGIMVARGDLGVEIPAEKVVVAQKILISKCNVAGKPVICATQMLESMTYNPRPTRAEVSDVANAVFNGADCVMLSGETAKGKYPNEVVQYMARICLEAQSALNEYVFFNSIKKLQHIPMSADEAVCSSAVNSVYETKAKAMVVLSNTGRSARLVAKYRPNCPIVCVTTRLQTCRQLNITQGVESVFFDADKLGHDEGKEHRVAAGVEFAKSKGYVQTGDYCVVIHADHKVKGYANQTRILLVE
#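 qHTS format; LmPK 0.1 nM; substrates PEP 0.5 mM and ADP 0.1 mM. One-hour room-temperature incubation, then coupled luciferase luminescence; 0.5 nM enzyme wells mark activation.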
# Tb PYK inh: blocks Trypanosoma brucei pyruvate kinase; 410,000 compounds, 0.12% hits; TbPYK enzyme, Kinase-Glo Plus ATP luminescence, 45 min; Q57TT1; Potency, µM (series often up to 76.8 µM), without a hit: top-dose activity, negative = inhibition, most hits filed as inhibitors; note: potency is the fitted concentration of half-maximal effect; % is set by controls: 0 for no effect and ±100 for the full control effect; nearly all actives have a fitted effect of over 50% in size
#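 TbPYK + substrate in 50 mM TEA pH 7.2, 100 mM KCl, 10 mM MgCl2, 0.05% BSA, 0.01% Tween-20; cpd pinned; ADP 130 uM final; 45 min RT; Kinase-Glo Plus 10 min; luminescence endpoint.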
# Cycloheximide cs: counter-screen for Shiga toxin inhibitors: cycloheximide protein synthesis inhibition | cell reporter, cycloheximide protein synthesis inhibition counterscreen | max response, % | 300,000 compounds, 12% hits | AID 2314; in the data active = max response mostly above about 13%, no sharp cut-off; inactive = mostly below about 14%; note: read at 38.3 µM for the half of the compounds with a filed dose; 0% is about no effect
# An asterisk follows results filed as active; u = inconclusive; x = not tested or not shown; + = active, no number. This is one part of a sample in which hits are shown more often than they occur. Unless noted, calls come from the whole dose curve; as a rule, active = well fitted curve in the direction sought with a large enough effect; inconclusive = small, poorly fitted or top-dose-only effect, or another doubt; inactive = no such curve, though single readings can be large; an effect the other way counts as inactive or inconclusive.
SMILES,Sm TGR block,Giardia FBPA inh,Shiga toxin inh,LmPK inhibitor,Tb PYK inh,Cycloheximide cs
C/C(=N/NC(=O)c1ccc(C(C)(C)C)cc1)c1cccnc1,x,x,x,x,0%,x
COc1cccc(Nc2nnc(SCC(=O)N3CCOCC3)s2)c1,-6%,-14%,73,-1%,-2%,16*
COc1cc(Cl)c(NS(=O)(=O)c2ccc3c(c2)CC(C)N3C(=O)C2CCC2)c(OC)c1 (stereo not drawn),20%,x,x,x,3%,x
Cc1ccc(CN2C(=O)c3ccccc3CC2(C)C(=O)NC2CCCCC2)cc1 (stereo not drawn),-1%,x,x,x,-1%,x
O=C(Nc1nccs1)c1cccnc1Cl,-16%,-6%,3,0%,-2%,-2
CCc1ccccc1S(=O)(=O)Cc1ccc(C(=O)NCCc2ccc(Cl)cc2)o1,-7%,x,x,x,-2%,x
COc1cccc(C(=O)Nc2ccc3c(c2)OCO3)c1OC,3%,3%,89*,-8%,-2%,48*
CCCCCOc1ccc(C2NC(=O)NC2=O)cc1 (stereo not drawn),4%,0%,-35,3%,13%,6
CCOC(=O)CN[C@@H](C(=O)N1CC[C@H]1C(=O)NCc1ccc(/C(N)=N/O)cc1)C1CCCCC1,x,x,x,x,-4%,x
CCOc1ccc(N2C(=O)CCC2=O)cc1,8%,1%,-3,2%,1%,-1
CC(C)NC(=O)C1CC(=O)N(CCc2ccc(F)cc2)C1 (stereo not drawn),x,x,x,x,6%,x
CCCCC1=CC2=C(OC(C)=O)C(=O)C(C)(OC(=O)CC)C(=O)C2=CO1 (stereo not drawn),x,-16%,x,x,x,x
COc1cc(/C=N/Nc2cccc(C)c2)cc(Br)c1O,45µM*,-7%,28,1%,-12%,2
COc1ccc(C(=O)Nc2nc3cc4c(cc3s2)OCO4)c(OC)c1,19%,6%,66*,0%,3%,38*
COc1ccc(CN(Cc2ccco2)C(=O)COc2ccc(Cl)cc2C)cc1,7%,x,x,x,-3%,x
CCC/C=N/NC(=O)c1ccccc1O,16%,-6%,47*,5%,-9%,18*
Cc1cccc(NC(=S)Nc2ccc(N3CCOCC3)cc2)c1C,-1%,-15%,13,6%,35%,13*
CC(C)(C)c1ccc(NC(=O)c2ccsc2)cc1,-3%,u,45*,-25%,-1%,28*
O=C(c1ccccc1)N1CCN(C(=S)NCc2ccco2)CC1,3%,-9%,-7,-1%,-5%,6
CNc1ncnc2c1ncn2[C@H]1C[C@H](OP(=O)(O)O)[C@H](COP(=O)(O)O)O1,x,0%,x,x,x,x
Cc1occc1-c1nnc(SCC(=O)c2ccc(F)cc2)o1,u,9%,147*,-1%,4%,37*
O=C(NCCS(=O)(=O)NC1CCCCC1)c1ccc2c(c1)OCO2,-7%,x,x,x,5%,x
CCCCn1cnc2cc(NC(=O)c3cc(OC)c(OC)c(OC)c3)ccc21,1%,x,x,x,-4%,x
Cc1nn2cc(-c3ccccc3)nc2s1,0%,2%,59,u,-27%,32*
CCN(CC)C(=O)CSc1nc2ccc(NC(=O)CSc3nccn3C)cc2s1,-13%,-14%,32,-2%,-2%,14*
SMILES,Sm TGR block,Giardia FBPA inh,Shiga toxin inh,LmPK inhibitor,Tb PYK inh,Cycloheximide cs
O=C(N/N=C/c1ccc([N+](=O)[O-])o1)C(O)c1ccccc1 (stereo not drawn),45µM*,-12%,12,-4%,-3%,2
O=C(Nc1ccc(-c2csnn2)cc1)C(Cl)(Cl)Cl,1%,-1%,111*,1%,0%,37*
COC(=O)C(NC=O)C(O)(Cc1ccccc1)C(F)(F)F (stereo not drawn),5%,13%,74*,-4%,0%,57*
O=C(CC1CCCC1)Nc1nc2ccccc2[nH]1,0%,2%,56,2%,-1%,28*
COc1ccc(CNC(=O)N2CCc3ccccc3C2)cc1Cl,5%,0%,-1,15%,-17%,14*
COc1ccc(Oc2ncc3ncc(=O)n(C)c3n2)cc1,x,-15%,x,x,x,x
Clc1ccc(SCc2nc3ccccc3[nH]2)cc1,0%,3%,+,-20%,-4%,49*
CSCC[C@H](NC(=O)[C@H](CC(C)C)NC(=O)CNC(=O)[C@H](Cc1ccc(O)cc1)NC(=O)[C@H](Cc1ccccc1)NC(=O)[C@H](CCC(N)=O)NC(=O)[C@H](CCC(N)=O)NC(=O)[C@@H]1CCCN1C(=O)[C@H](CCCCN)NC(=O)[C@@H]1CCCN1C(=O)[C@@H](N)CCCN=C(N)N)C(N)=O,x,2%,-6,x,x,-2
CC(C)N=C1NN=C(c2ccc(F)cc2)CS1,-2%,-18%,80*,u,u,18*
CC(=O)Nc1cccc(NC(=S)Nc2ccc(F)c(Cl)c2)c1,28µM*,u,15,-5%,5%,0
COc1cc(/C=C2\SC(=S)N(Nc3ccccc3)C2=O)ccc1O,-15%,2%,62*,-21%,-29%,51*
COc1ccc(CN(C)C(=O)c2cc(S(=O)(=O)N3CCOCC3)ccc2N2CCCC2)cc1,-27%,x,x,x,1%,x
COC(=O)c1ccccc1S(=O)(=O)N(Cc1ccco1)Cc1cc2cc(OC)ccc2[nH]c1=O,7.1µM*,-3%,29,-2%,-3%,-4
COc1ccc(CC(=O)Nc2nc3c(s2)CCCC3)cc1,0%,x,x,x,2%,x
O=C(COC(=O)c1cc(-c2ccco2)nc2ccccc12)NCc1ccccc1,u,4%,-14,3%,-7%,12
O=C1/C(=C\c2ccc([N+](=O)[O-])cc2)CCc2ccccc21,3%,1%,9,u,-21%,26*
CCOC(=O)N1CCN(C(=O)c2ccccc2NC(=O)COc2ccccc2)CC1,6%,x,109*,-9%,-19%,31*
CC1(C)CC[C@]2(C)CC[C@@]3(C)C(=CCC4[C@@]5(C)CCC(O)C(C)(C)C5CC[C@@]43C)C2C1 (stereo partly drawn),x,2%,x,x,x,x
CCN(CC)c1ccc(C(=O)N/N=C/c2ccccc2OC(F)F)cc1,0%,6%,28,-5%,-8%,26*
COc1ccc(N2C(=O)CC(Sc3nc4ccccc4s3)C2=O)cc1OC (stereo not drawn),8.9µM*,5%,-5,3%,-18%,-3
COc1ccc(NC(=O)N2CCC(C(=O)c3ccc4c(c3)OCCO4)CC2)cc1,11%,16%,25,-10%,2%,21*
COc1cccc2sc3ccc(C#CC4(O)CCCCC4)cc3c(=O)c12,-30%,-21%,43*,1%,-3%,39*
O=C(/C=C/c1ccc(O)cc1)c1ccc(O)cc1O,-24%,0%,34,-4%,3%,29*
CCOC(=O)C1CCN(C(=O)CNC(=O)c2nn(-c3ccc(OC)c(OC)c3)c(=O)c3ccccc23)CC1,0%,9%,38,-3%,0%,21*
